This is an account of results in PubChem BioAssay (NCATS).

Inconclusive results are not listed. Entries that show only a call come without a potency. The source made the active and inactive calls. The call rests on the fitted dose curve; in most records, active means well fitted inhibition curve with a large enough effect; inconclusive means small, poorly fitted or top-dose-only effect; inactive means flat fitted curve, though single readings scatter.

The target in this experiment is Calcium and integrin-binding protein 1 (Homo sapiens) (UniProt Q99828). Description: Primary qHTS for Identification of Calcium Integrin Binding Protein 1 (CIB1) Competitor (AID 1508620). Further: top concentration of the series differs between compounds. Particulars: CIB1-GST / FITC-alphaIIb peptide fluorescence polarization; series mostly up to 114 µM. The method, boiled down: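 Fluorescence polarization competition: GST-tagged CIB1 (1 uM final) preincubated with compound 15 min at room temperature, then FITC-labelled alphaIIb peptide (100 nM final) added. After 15 min at room temperature, polarization read at Ex 480/Em 540.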
Chain of Calcium and integrin-binding protein 1 (Homo sapiens) (Q99828 whole entry, looked up): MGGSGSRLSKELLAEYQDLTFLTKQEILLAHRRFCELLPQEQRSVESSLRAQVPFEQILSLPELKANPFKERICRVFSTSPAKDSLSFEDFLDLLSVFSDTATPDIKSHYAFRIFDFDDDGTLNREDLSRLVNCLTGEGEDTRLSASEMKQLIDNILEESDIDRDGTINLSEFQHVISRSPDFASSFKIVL
For `CCCC(=O)C1CCN(c2ncnc3c2CN(C(=O)c2ccc(-c4ccccc4)cc2)CC3)CC1`, the Potency result is “inactive”.

Turning to `Cn1c2ccc(F)cc2c2c(C(=O)N3CCCC3)cn(-c3ccccc3)c(=O)c21`, the Potency entry was “inactive”.

For the compound `CC(C)(C#N)c1ccc(N2C(=O)OCc3cnc4ccc(-c5cnc6ccccc6c5)cc4c32)cc1`, the Potency entry is “inactive”.

In the case of `CC(C)=C/C=C\[C@H](C)[C@H]1CC[C@]2(C)C[C@@H]3C(C)=CC(=O)C3/C(CO)=C\C[C@@H]12` (some centres not stated), the Potency entry is “inactive”.

As for `O=C(O)CC1CCC(c2ccc(-c3ccc4nc(C(=O)NCc5ccc(OC(F)(F)F)cc5)cn4c3)cc2)CC1` (configuration not stated), the Potency entry is “inactive”.

In the case of `COc1ccc(-c2cnc(-c3cccc4c3-c3ccccc3C4=O)o2)cc1`, the Potency entry is “inactive”.

`CC(C)C(N)C(=O)OCCOCn1cnc2c(=O)[nH]c(N)nc21` (configuration not stated): the Potency entry is “inactive”.

As for `COc1ccc2cc(C(C)C(=O)Oc3ccc(C(N)=S)cc3)ccc2c1` (configuration not stated), the Potency entry was “inactive”.

In the case of `COc1cc(C(=O)OC[C@@]2(O)CO[C@@H](O[C@H]3[C@H](Oc4ccc(C(=O)O)cc4OC)O[C@H](CO)[C@@H](O)[C@@H]3O)[C@@H]2O)ccc1O`, the Potency entry was “inactive”.

On to `C[S+](CC[C@H](N)C(=O)[O-])C[C@H]1O[C@@H](n2cnc3c(N)ncnc32)[C@H](O)[C@@H]1O` (some centres not stated), for which the Potency result is “inactive”.

As for `COC(=O)CCc1cc2ccoc2c(OC)c1O[C@@H]1O[C@H](CO)[C@@H](O)[C@H](O)[C@H]1O`, the Potency result is “inactive”.

In the case of `CC1(C)CC[C@]2(C(=O)O[C@@H]3O[C@H](CO)[C@@H](O)[C@H](O)[C@H]3O)CC[C@]3(C)C(=CCC4[C@@]5(C)CC[C@H](O[C@@H]6O[C@H](C(=O)O)[C@@H](O)[C@H](O)[C@H]6O)C(C)(C)C5CC[C@]43C)C2C1` (some centres not stated), the Potency entry is “inactive”.
